PubChem BioAssay AID779 (Sanford-Burnham Center for Chemical Genomics, 2007)
Active and inactive are the calls of the source. How the calls were made is not given here.

Experiment: placental alkaline phosphatase inhibitors, dose response, counter-screen, biochemical, colorimetric (AID 779)
Settings: PLAP counter-screen, colorimetric OD read-out
With `CC1(C)CCCN(C(=O)c2coc(=O)c(Br)c2)C1` the IC50 was > 50 µM (inactive).
In the case of `CC(C)C(C(=O)O)N1C(=O)/C(=C/C=C/c2ccco2)SC1=S` (configuration not stated), the IC50 was > 50 µM (inactive).
For `COc1cc(/C=C2\SC(=S)N(Nc3ncc(C(F)(F)F)cc3Cl)C2=O)cc(OC)c1OC`, the IC50 was > 50 µM (inactive).
For `Cc1cc(C)c2nc(N3CCCN(C(=O)c4ccco4)CC3)c(C#N)cc2c1`, the IC50 was > 50 µM (inactive).
For `O=[N+]([O-])/C=C/c1cn(Cc2ccccc2)c2ccccc12`, the IC50 was > 50 µM (inactive).
With `Oc1c(N=Nc2ccccn2)ccc2ccccc12` the IC50 was > 50 µM (inactive).
For `CCC(C)N1C(=O)/C(=C/c2c(NCCCOC(C)C)nc3c(C)cccn3c2=O)SC1=S` (configuration not stated), the IC50 was > 50 µM (inactive).
For `COc1ccc(C(c2nnnn2Cc2cccs2)N2CCN(c3ccccc3F)CC2)cc1` (configuration not stated), the IC50 was > 50 µM (inactive).
With `O=C(CCN1C(=O)/C(=C/C=C/c2ccccc2)SC1=S)Nc1nccs1` the IC50 was > 50 µM (inactive).
With `COc1ccc(OC)c(NC(=O)CSc2nc3ccccc3cc2Cc2ccccc2)c1` the IC50 was > 50 µM (inactive).
With `Cc1cc2cc(CNC(=O)c3ccc(S(=O)(=O)N4CCCCC4)cc3)ccc2n1C` the IC50 was > 50 µM (inactive).
In the case of `CCCCN(CCCC)C1=Nc2ccccc2N/C1=C(/C#N)C(=O)OCC`, the IC50 was > 50 µM (inactive).
For `O=C(NCc1ccccc1)c1ccc2nc(-c3ccco3)c(-c3ccco3)nc2c1`, the IC50 was > 50 µM (inactive).
In the case of `O=C(Nc1cccc2ccccc12)/C(=C/c1ccc([N+](=O)[O-])cc1)NC(=O)c1ccccc1`, the IC50 was > 50 µM (inactive).
With `CCN(CCCNC(=O)CN(C)S(=O)(=O)c1cccc2nsnc12)c1cccc(C)c1` the IC50 was > 50 µM (inactive).
For `Nc1ccc(Br)c2c1C(=O)c1ccccc1C2=O`, the IC50 was > 50 µM (inactive).
For `CCSc1nnc(NC(=O)C(C(F)(F)F)C(F)(F)F)s1`, the IC50 was > 50 µM (inactive).
For `c1ccc(-c2cn3nc(-c4ccccc4)c(-c4ccccc4)nc3n2)cc1`, the IC50 was > 50 µM (inactive).
With `COC(=O)CSc1nc(-c2ccccc2)cc(-c2ccco2)c1C#N` the IC50 was > 50 µM (inactive).
With `Cn1c(=O)[nH]c(=O)c2c1nc1n2CCN1Cc1ccccc1` the IC50 was > 50 µM (inactive).
In the case of `CC1Cc2ccccc2N1Cc1nc2cc(C(F)(F)F)ccc2c(=O)[nH]1` (configuration not stated), the IC50 was > 50 µM (inactive).
For `CCOC(=O)c1c(NC(=S)Nc2ccccc2)sc2c1CCN(CCc1ccccc1)C2`, the IC50 was > 50 µM (inactive).
With `CCOC(=O)c1c(NC(C)=O)sc2c1CCC(C=O)=C2Sc1ccccc1` the IC50 was > 50 µM (inactive).
In the case of `COc1ccc(Cc2nnc(NC(=O)Cc3cccs3)s2)cc1`, the IC50 was > 50 µM (inactive).
With `Cc1ccc(C2=N/C(=C\c3cccs3)C(=O)N2Nc2ccccc2)cc1` the IC50 was > 50 µM (inactive).
In the case of `CCSc1nnc(-c2sc3nnc(-c4ccccc4)c(-c4ccccc4)c3c2N)o1`, the IC50 was > 50 µM (inactive).
In the case of `C/C(=C\C(=O)c1ccccc1)NNc1nc2ccccc2s1`, the IC50 was > 50 µM (inactive).
With `CCOC(=O)c1cc(-c2ccc(/C=C3/C(=O)NC(=O)C(C#N)=C3C)o2)ccc1Cl` the IC50 was > 50 µM (inactive).
For `Cc1ccc(S(=O)(=O)/C(C#N)=C/c2c(N3CCOCC3)nc3ccccn3c2=O)cc1`, the IC50 was > 50 µM (inactive).
For `Cc1ccccc1C(=O)c1cccn1CC(=O)NCC1CCCO1` (configuration not stated), the IC50 was > 50 µM (inactive).
For `Cc1ccc(C)c(N(CC(=O)N/N=C/c2ccc(-c3ccc([N+](=O)[O-])cc3)o2)S(=O)(=O)c2ccccc2)c1`, the IC50 was > 50 µM (inactive).
For `Cc1cccc2cc(/C=C3\N=C(c4ccccc4)OC3=O)c(N3CCOCC3)nc12`, the IC50 was > 50 µM (inactive).
